Each structure is given as a SMILES string. About 1,100 (1.7%) of roughly 63,000 compounds were called active. Only a selection was taken, and actives are over-represented in it overall. Results with a measured potency or affinity are listed apart. Unmarked numbers belong to inactive results.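 How the source made its calls: active means compounds whose percent cytotoxicity in the single-dose primary screen, scaled between solvent and toxic-drug controls, exceeds 50; inactive means the rest.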

The record followed here is PubChem BioAssay AID431 (Sanford-Burnham Center for Chemical Genomics, 2006).

This assay in a line: cytotoxicity in KRAS-transformed pancreatic duct cells, primary screen, cell-based, fluorescence, HTS (AID 431).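 Further: 0% = DMSO solvent wells and 100% = doxorubicin-treated wells.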 To be noted: HPDE-C7K KRASV12 cells, Alamar Blue viability, 48 h; at 10 µM; hits give high values. (In general: Resazurin is reduced to fluorescent resorufin, in cell work by metabolically active cells.)
Take `CC(=O)Nc1ccc(N(C(=O)c2cnccn2)C(C(=O)NC2CCCCC2)c2ccc(O)cc2)cc1` (stereo not given): the cytotoxicity is -16.5%. Consider `COc1cccc(C2=CC(c3ccc(OC)c(OC)c3OC)n3nnnc3N2)c1` (stereo not given), for which the cytotoxicity is -4.5%. As to `CCOC(=O)c1[nH]c(C)c(C(=O)N2CCc3ccccc32)c1C`, the cytotoxicity was 57.6% (active). `CSc1nc(SCC(=O)NCc2ccco2)c2c3c(sc2n1)CN(C)CC3`: the cytotoxicity was 4.2%.

As for `Cc1noc(C)c1CSc1nc2ccccc2nc1NS(=O)(=O)c1ccc(Cl)cc1`, the cytotoxicity is 64.6% (active).

Regarding `Cc1ccc(Nc2nc(C)c(CCC(C)C)c(=O)[nH]2)cc1`, the cytotoxicity was 1.8%.

Consider `O=C(CSc1nnnn1-c1ccc2c(c1)OCCO2)c1cccc2c1OCCO2`, for which the cytotoxicity was 10.2%. In the case of `Nc1c(C(=O)OCC2CCCO2)c2nc3ccccc3nc2n1C1CCCCC1` (stereo not given), the cytotoxicity was -9.6%. In the case of `COc1ccccc1-c1cc(C(=O)Nc2cc(C)on2)no1`, the cytotoxicity was 6.8%. Turning to `COCCNS(=O)(=O)c1ccc2c(c1)C(=O)c1cc(S(=O)(=O)NCCOC)ccc1-2`, the cytotoxicity was -5.8%. For the compound `CCCCOC(=O)CSC1=C(C#N)C(c2ccc3c(c2)OCO3)CC(=O)N1` (stereo not given), the cytotoxicity was 21.6%. With `Cn1c(NC(=O)c2cccnc2)nc2ccccc21` the figure was 0.4%.

In the case of `O=C1C(C=NCCCn2ccnc2)=C(O)c2ccccc21`, the cytotoxicity was 1%. `O=C(O)CCCNc1cc(N2CCC3(CC2)OCCO3)c2noc3c2c1C(=O)c1ccccc1-3`: the cytotoxicity was 40.2%. With `CC1(C)Cc2c(c(N3CCOCC3)nc3sc(C(=O)N4CCCCC4)c(N)c23)CO1`, the cytotoxicity is -5.9%. `CN(Cc1ccccc1)C(=O)Nc1ccccc1`: the cytotoxicity is 9.8%. Take `CN(C)CCC(=O)c1ccc(Cl)cc1`: the cytotoxicity is 13.3%.

In the case of `CCn1c(SCC(=O)Nc2ccc3c(c2)c2ccccc2n3CC)nnc1-c1ccco1`, the cytotoxicity is 57.1% (active). Next, `COc1ccc(-c2ccc(SCC(=O)N3CCOCC3)nn2)cc1`: -3.5%; `CCOC(=O)C1CCCN(C(=O)c2cccs2)C1` (stereo not given): 2.4%.

For the compound `COc1ccccc1-n1nnnc1SCc1ccccc1`, the cytotoxicity is -10.6%. With `CCc1nnc(NC(=O)CSc2nc(C)c3c(c2C#N)CCCC3)s1`, the cytotoxicity was 75.3% (active). With `COCc1nc2ccccc2n1CCOc1ccccc1OC` the figure was -0.4%. With `Cc1ccc(-n2c(Cc3cccn3C)nnc2SCC(=O)Nc2nnc(C)s2)cc1` the figure was -0.8%; with `COc1ccc(OC)c(S(=O)(=O)N(C)CC(=O)N2CCN(c3cccc(Cl)c3)CC2)c1`, -14.2%; with `CCn1c2ccccc2c2cc(NC(=O)CSc3nnnn3-c3ccccc3)ccc21`, 5.6%. As for `COc1ccccc1CCC(=O)Nc1nc2ccccc2[nH]1`, the cytotoxicity is 3.7%. Next, `O=C1CSC(c2ccco2)N1` (stereo not given): -1.3%; `O=C(CN1C(=O)CCS(=O)(=O)c2ccccc21)Nc1cccc(Cl)c1`: 2.5%; `CCCCn1c(C(C)NC(=O)CCC)nc2ccccc21` (stereo not given): 2.5%. With `Cc1ccc(CNc2oc(-c3cccs3)nc2C#N)cc1` the figure was 0.3%; with `CC(C)(C)C1CCc2nc(NC(=O)Cc3cn4ccsc4n3)sc2C1` (stereo not given), 52.5% (active).

On to `C/C(Cl)=C\CNC(C)c1ccccc1` (stereo not given), for which the cytotoxicity was -6.7%. Consider `CCNC(=O)c1cc2c(=O)n3cccc(C)c3nc2n(CCc2ccccc2)c1=N`, for which the cytotoxicity is 66.8% (active). With `CCC(c1nnnn1Cc1ccccc1)N1CCN(C(=O)c2ccco2)CC1` (stereo not given), the cytotoxicity is -1.7%. For `NC(=O)C1CCN(C(=O)CN(c2cccc(C(F)(F)F)c2)S(=O)(=O)c2ccccc2)CC1`, the cytotoxicity is -1.4%. With `COc1ccc(-c2[nH]ncc2-c2cnc(C)s2)c(O)c1` the figure was 7.2%; with `CCOC(=O)c1ccc(N=c2sc(C(=O)OC)cc(=O)n2Cc2ccco2)cc1`, 119% (active). Consider `CCN(CC)S(=O)(=O)c1ccc(NC(=O)Cn2c(=O)oc3ccccc32)cc1`, for which the cytotoxicity is 1.6%. Regarding `COc1ccc(OC)c(NS(=O)(=O)c2ccc3c(c2)CCC(=O)N3)c1`, the cytotoxicity is 3.2%. Take `COC(=O)c1ccc(Oc2nc(C)cc(Oc3ccccc3)n2)cc1`: the cytotoxicity is -1.7%. For the compound `O=C(Nc1ccccc1C(F)(F)F)c1cc(S(=O)(=O)N2CCOCC2)ccc1F`, the cytotoxicity was 24.1%. Consider `Cc1ccc2[nH]c(C)c(CN(C)C3CCN(C)CC3)c(=O)c2c1`, for which the cytotoxicity is -9.9%. Next, `COc1cccc(CNc2nc3ccccc3n2CCN2CCCCC2)c1`: -17.7%; `CCn1c(SCC(=O)c2ccccc2)nnc1-c1cc2cc(Br)ccc2o1`: 8%; `COc1cccc(S(=O)(=O)Nc2ccc(C(=O)NCc3ccco3)cc2)c1`: -28.4%.

Take `COCCCN1C(=O)c2[nH]nc(-c3ccccc3O)c2C1c1ccc(Cl)cc1` (stereo not given): the cytotoxicity was 62.9% (active).

As to `CN1CCN(c2ccc(NC(=O)c3ccccc3Br)cc2)CC1`, the cytotoxicity was 2.5%. As to `Cn1nc(-c2ccc(N3CCCCC3)c(NC(=O)c3ccco3)c2)c2ccccc2c1=O`, the cytotoxicity was 57.8% (active). `COC(=O)COc1ccc(NC(=O)C2CCCO2)cc1` (stereo not given): the cytotoxicity is -3%.

Consider `Cc1cc(NCCOCCO)n2ncc(-c3ccc(Cl)cc3)c2n1`, for which the cytotoxicity was 75.4% (active).

Regarding `COc1cc(NC(=O)CCCC(=O)OCC(F)(F)C(F)F)nc(OC)n1`, the cytotoxicity was -2.6%. On to `CCCn1c(NC(=O)c2ccccc2)nc2ccccc21`, for which the cytotoxicity was -14.1%. For the compound `CCOC(=O)c1[nH]c(C)c(/C(O)=C2\C(=O)C(=O)N(CCCn3ccnc3)C2c2ccncc2)c1C` (stereo not given), the cytotoxicity is 11.3%.

Regarding `C=C(C)COc1ccc(-c2nc(N)ncc2-c2ccc(OC)cc2)c(O)c1`, the cytotoxicity is 120% (active). `Cc1ccc2c(COC(=O)c3cnc(C)cn3)cc(=O)oc2c1`: the cytotoxicity was 4.8%. As for `CCN1CCN(c2ncc(C(=O)Nc3ccccc3C(=O)OC)c3ccccc23)CC1`, the cytotoxicity was 40.3%. For the compound `Cc1ccc(C)c(N2CCN(C(=O)c3ccc(NS(=O)(=O)c4c(C)noc4C)cc3)CC2)c1`, the cytotoxicity was 17.4%. Take `CCCCOC(=O)Nc1ccccc1C(N)=O`: the cytotoxicity is -5.7%. In the case of `CCOC(=O)c1sc(NC(=O)CSc2nc3c(cc2C#N)CCC3)c(C#N)c1C`, the cytotoxicity was -0.1%.
